According to PubChem BioAssay (NCI):
This is part of a sample that, as a whole, favours compounds with a hit. Of some 79,000 tested, about 15% had one in any assay. Activity calls are given as the source filed them. No stated cut-off is given here; in the data, active means growth inhibition above about 70%; inactive means the rest.

Columns and labels:
[1] = NCI Yeast Anticancer Drug Screen. Data for the rad52 strain (AID 147);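 further: 0% = growth of vehicle-treated control cultures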; settings: S. cerevisiae rad52 mutant growth inhibition, stronger effect = higher value
Summary of the method: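 Screen used a yeast mutant impaired in DNA repair. After compound exposure, growth was measured. Values reflect inhibition compared with vehicle-treated cells.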

[2] = NCI Yeast Anticancer Drug Screen. Data for the wt1 strain (AID 149);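 further: 0% = growth of vehicle-treated wt1 cultures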; settings: S. cerevisiae wt1 strain (SPY 50644) growth inhibition, stronger effect = higher value
Summary of the method: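 Measured: growth of wt1 yeast under compound versus vehicle treatment, reported as inhibition.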

[3] = NCI Yeast Anticancer Drug Screen. Data for the rad50EPP+ strain (AID 151);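 further: 0% = growth of vehicle-treated control cultures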; settings: S. cerevisiae rad50 mutant strain, stronger effect = higher value
Summary of the method: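 Exposing the rad50EPP+ strain to each compound, growth was compared with vehicle-only cultures to give inhibition.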

[4] = NCI Yeast Anticancer Drug Screen. Data for the mgt1 strain (AID 153); settings: S. cerevisiae mgt1 mutant growth inhibition, stronger effect = higher value
Summary of the method: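 Genetically defined yeast (mgt1) treated with compound; inhibition of growth expressed against vehicle-treated controls.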

[5] = NCI Yeast Anticancer Drug Screen. Data for the rad50 strain (AID 155);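 further: 0% = growth of vehicle-only cultures of the same strain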; settings: S. cerevisiae rad50 strain growth inhibition, stronger effect = higher value
Summary of the method: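 Growth of the mutant yeast was measured after compound exposure and referenced to vehicle-treated cultures.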

[6] = NCI Yeast Anticancer Drug Screen. Data for the mec2-1 strain (AID 157); settings: S. cerevisiae mec2-1 strain, stronger effect = higher value
Summary of the method: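 Readout is yeast growth inhibition, normalised to vehicle-treated controls, in the mec2-1 strain exposed to compound.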

[7] = NCI Yeast Anticancer Drug Screen. Data for the rad14 strain (AID 159);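 further: 0% = growth of vehicle-treated control cultures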; settings: S. cerevisiae rad14 strain growth inhibition, stronger effect = higher value
Summary of the method: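 Here, inhibition of yeast growth was measured after compound exposure, using a strain with a genetic defect in DNA damage repair and vehicle-treated cultures as the reference.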

[8] = NCI Yeast Anticancer Drug Screen. Data for the sgs1 mgt1 strain (AID 161);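 further: 0% = growth of cultures given vehicle only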; settings: S. cerevisiae sgs1 mgt1 strain, stronger effect = higher value
Summary of the method: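 Percent growth inhibition was derived by comparing compound-exposed mutant yeast with vehicle-exposed cultures. The strain carries alterations in DNA damage repair.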

[9] = NCI Yeast Anticancer Drug Screen. Data for the CLN2oe strain (AID 163);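 further: 0% = growth of vehicle-only control cultures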; settings: S. cerevisiae CLN2oe strain, stronger effect = higher value
Summary of the method: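 Values reflect how much compound exposure reduced yeast growth, referenced to vehicle-exposed cells. Assay organism is a strain with a defined genetic change affecting cell-cycle control.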

[10] = NCI Yeast Anticancer Drug Screen. Data for the cln2 rad14 strain (AID 165);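 further: 0% = growth equal to vehicle treated cultures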; settings: S. cerevisiae cln2 rad14 strain, stronger effect = higher value
Summary of the method: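 Relative to vehicle controls, growth inhibition of compound-treated cln2 rad14 yeast was recorded.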

[11] = NCI Yeast Anticancer Drug Screen. Data for the bub3 strain (AID 167); settings: S. cerevisiae bub3 mutant strain, stronger effect = higher value
Summary of the method: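 Whole-cell yeast assay. The mutant strain was incubated with compounds, and growth inhibition was determined by comparison with vehicle-treated cells.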

[12] = NCI Yeast Anticancer Drug Screen. Data for the wt2 strain (AID 169);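 further: 0% = growth of vehicle-treated yeast cultures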; settings: S. cerevisiae wt2 strain growth inhibition, stronger effect = higher value
Summary of the method: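 Values express reduction in yeast growth under compound treatment, referenced to vehicle-treated cells.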

[13] = NCI Yeast Anticancer Drug Screen. Data for the mlh1 strain (AID 171);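 further: 0% = growth of vehicle-treated control cultures of the same strain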; settings: S. cerevisiae mlh1 strain growth inhibition, stronger effect = higher value
Summary of the method: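 Steps: expose the defined-mutant yeast strain to compound; expose a parallel culture to vehicle; measure growth; express compound effect as inhibition relative to the vehicle culture.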

[14] = NCI Yeast Anticancer Drug Screen. Data for the sgs1 strain (AID 173);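 further: 0% = growth of vehicle-only control cultures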; settings: S. cerevisiae sgs1 mutant, stronger effect = higher value
Summary of the method: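 Treat defined-mutant yeast with compound; measure growth; calculate inhibition relative to vehicle-treated cells.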

[15] = NCI Yeast Anticancer Drug Screen. Data for the mlh1 rad18 strain (AID 175); settings: S. cerevisiae mlh1 rad18 strain growth inhibition, stronger effect = higher value
Summary of the method: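 Test agents were incubated with a yeast strain of defined genotype (DNA damage repair defect). Inhibition of growth was derived by comparison with vehicle-exposed cultures.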

[16] = NCI Yeast Anticancer Drug Screen. Data for the rad18 strain (AID 177); settings: S. cerevisiae rad18 mutant growth inhibition, stronger effect = higher value
Summary of the method: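 A genetically defined yeast mutant impaired in DNA damage repair was treated with test compounds, then its growth was measured against cultures receiving vehicle alone.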

[17] = at 5.0 µM (retest, dose inferred, filed as 0.5)
[18] = at 50.0 µM (retest, dose inferred, filed as 5.0)

Measured: growth inhibition

Cc1ccc([N+]2=NC(c3ccccc3)=NN(c3ccccc3)C2)cc1
active: [1]; at 33.0 µM 90% | [1]; at 100.0 µM 96% | [2]; at 100.0 µM 96% | [4]; at 33.0 µM 89% | [4]; at 100.0 µM 97% | [5]; at 33.0 µM 84% | [5]; at 50.0 µM 97% | [5]; at 100.0 µM 95% | [6]; at 50.0 µM 91.8% | [6]; at 100.0 µM 96% | [7]; at 100.0 µM 96% | [8]; at 50.0 µM 95.3% | [9]; at 100.0 µM 96% | [10]; at 50.0 µM 95.8% | [11]; at 33.0 µM 94% | [11]; [18] 98% | [11]; at 50.0 µM 97.2% | [11]; at 100.0 µM 96% | [12]; at 33.0 µM 83% | [12]; at 100.0 µM 97% | [13]; at 33.0 µM 78% | [13]; at 100.0 µM 97% | [14]; at 33.0 µM 87% | [14]; at 100.0 µM 97% | [15]; at 50.0 µM 97.2% | [16]; at 33.0 µM 90% | [16]; at 100.0 µM 96%
inactive: [1]; at 1.2 µM 9% | [1]; at 3.7 µM 15% | [1]; at 11.0 µM 19% | [2]; at 1.2 µM 1% | [2]; at 3.7 µM 5% | [2]; at 11.0 µM 8% | [2]; at 33.0 µM 27% | [3]; at 1.2 µM 5% | [3]; at 3.7 µM 15% | [3]; at 11.0 µM 35% | [3]; at 33.0 µM 45% | [3]; at 100.0 µM 45% | [4]; at 1.2 µM 7% | [4]; at 3.7 µM 9% | [4]; at 11.0 µM 9% | [5]; at 1.2 µM 6% | [5]; at 3.7 µM 0% | [5]; [17] 15% | [5]; at 11.0 µM 2% | [5]; [18] 41% | [6]; at 1.2 µM -1% | [6]; at 3.7 µM -3% | [6]; [17] 2% | [6]; at 11.0 µM 1% | [6]; at 33.0 µM 65% | [6]; [18] 16% | [7]; at 1.2 µM 5% | [7]; at 3.7 µM 5% | [7]; at 11.0 µM 18% | [7]; at 33.0 µM 44% | [8]; [17] 10% | [8]; [18] 12% | [9]; at 1.2 µM 2% | [9]; at 3.7 µM -1% | [9]; at 11.0 µM 2% | [9]; at 33.0 µM 46% | [10]; [17] 11% | [10]; [18] 69% | [11]; at 1.2 µM 0% | [11]; at 3.7 µM -1% | [11]; [17] -2% | [11]; at 11.0 µM 12% | [12]; at 1.2 µM 0% | [12]; at 3.7 µM 4% | [12]; at 11.0 µM 7% | [13]; at 1.2 µM 1% | [13]; at 3.7 µM 4% | [13]; at 11.0 µM 7% | [14]; at 1.2 µM 0% | [14]; at 3.7 µM 1% | [14]; at 11.0 µM 5% | [15]; [17] 3% | [15]; [18] 45% | [16]; at 1.2 µM 2% | [16]; at 3.7 µM 11% | [16]; at 11.0 µM 11%

COc1ccc(C(=O)Oc2ccccc2Br)cc1
active: [8]; [18] 78% | [11]; [18] 75% | [15]; [18] 90%
inactive: [1]; at 1.2 µM 5% | [1]; at 3.7 µM 6% | [1]; at 11.0 µM 3% | [1]; at 33.0 µM 19% | [1]; at 100.0 µM 44% | [2]; at 1.2 µM -5% | [2]; at 3.7 µM -7% | [2]; at 11.0 µM -10% | [2]; at 33.0 µM -10% | [2]; at 100.0 µM -3% | [3]; at 1.2 µM 13% | [3]; at 3.7 µM 22% | [3]; at 11.0 µM 26% | [3]; at 33.0 µM 35% | [3]; at 100.0 µM 62% | [4]; at 1.2 µM -8% | [4]; at 3.7 µM -5% | [4]; at 11.0 µM -7% | [4]; at 33.0 µM -5% | [4]; at 100.0 µM 25% | [5]; at 1.2 µM 8% | [5]; at 3.7 µM 7% | [5]; [17] 5% | [5]; at 11.0 µM 8% | [5]; at 33.0 µM 28% | [5]; [18] 64% | [5]; at 50.0 µM 6.6% | [5]; at 100.0 µM 62% | [6]; at 1.2 µM -5% | [6]; at 3.7 µM -8% | [6]; [17] -20% | [6]; at 11.0 µM -10% | [6]; at 33.0 µM -7% | [6]; [18] 8% | [6]; at 50.0 µM 5.05% | [6]; at 100.0 µM 20% | [7]; at 1.2 µM 3% | [7]; at 3.7 µM -1% | [7]; at 11.0 µM -1% | [7]; at 33.0 µM 10% | [7]; at 100.0 µM 39% | [8]; [17] 0% | [8]; at 50.0 µM 36.1% | [9]; at 1.2 µM -4% | [9]; at 3.7 µM -12% | [9]; at 11.0 µM -18% | [9]; at 33.0 µM -14% | [9]; at 100.0 µM 9% | [10]; [17] 0% | [10]; [18] 16% | [10]; at 50.0 µM -16.3% | [11]; at 1.2 µM 3% | [11]; at 3.7 µM 2% | [11]; [17] 18% | [11]; at 11.0 µM -2% | [11]; at 33.0 µM 5% | [11]; at 50.0 µM 32.4% | [11]; at 100.0 µM 19% | [12]; at 1.2 µM -5% | [12]; at 3.7 µM -13% | [12]; at 11.0 µM -11% | [12]; at 33.0 µM -10% | [12]; at 100.0 µM 0% | [13]; at 1.2 µM -1% | [13]; at 3.7 µM 0% | [13]; at 11.0 µM -2% | [13]; at 33.0 µM 8% | [13]; at 100.0 µM 39% | [14]; at 1.2 µM -18% | [14]; at 3.7 µM -13% | [14]; at 11.0 µM -11% | [14]; at 33.0 µM 3% | [14]; at 100.0 µM 36% | [15]; [17] 5% | [15]; at 50.0 µM 7.85% | [16]; at 1.2 µM 1% | [16]; at 3.7 µM 2% | [16]; at 11.0 µM 1% | [16]; at 33.0 µM 10% | [16]; at 100.0 µM 53%
